Results taken from the supplement of paper PMC11732987, “Enantioselective OTUD7B fragment discovery through chemoproteomics screening and high-throughput optimisation” (Communications Chemistry, 2025).

Tests used:
Assay in all cases: log2 ratio of Biotin-Ahx-Ub-VS probe labelling (fragment/DMSO); higher = less target engagement (more negative = stronger competition), active = hit call of the paper (q ≤ 0.05, log2 ratio ≤ -1)
Settings in all cases: compound concentration: 200 uM; treatment time: 3 h
[1] = target: T1, USP19 (UniProt O94966)
T1 sequence (whole entry): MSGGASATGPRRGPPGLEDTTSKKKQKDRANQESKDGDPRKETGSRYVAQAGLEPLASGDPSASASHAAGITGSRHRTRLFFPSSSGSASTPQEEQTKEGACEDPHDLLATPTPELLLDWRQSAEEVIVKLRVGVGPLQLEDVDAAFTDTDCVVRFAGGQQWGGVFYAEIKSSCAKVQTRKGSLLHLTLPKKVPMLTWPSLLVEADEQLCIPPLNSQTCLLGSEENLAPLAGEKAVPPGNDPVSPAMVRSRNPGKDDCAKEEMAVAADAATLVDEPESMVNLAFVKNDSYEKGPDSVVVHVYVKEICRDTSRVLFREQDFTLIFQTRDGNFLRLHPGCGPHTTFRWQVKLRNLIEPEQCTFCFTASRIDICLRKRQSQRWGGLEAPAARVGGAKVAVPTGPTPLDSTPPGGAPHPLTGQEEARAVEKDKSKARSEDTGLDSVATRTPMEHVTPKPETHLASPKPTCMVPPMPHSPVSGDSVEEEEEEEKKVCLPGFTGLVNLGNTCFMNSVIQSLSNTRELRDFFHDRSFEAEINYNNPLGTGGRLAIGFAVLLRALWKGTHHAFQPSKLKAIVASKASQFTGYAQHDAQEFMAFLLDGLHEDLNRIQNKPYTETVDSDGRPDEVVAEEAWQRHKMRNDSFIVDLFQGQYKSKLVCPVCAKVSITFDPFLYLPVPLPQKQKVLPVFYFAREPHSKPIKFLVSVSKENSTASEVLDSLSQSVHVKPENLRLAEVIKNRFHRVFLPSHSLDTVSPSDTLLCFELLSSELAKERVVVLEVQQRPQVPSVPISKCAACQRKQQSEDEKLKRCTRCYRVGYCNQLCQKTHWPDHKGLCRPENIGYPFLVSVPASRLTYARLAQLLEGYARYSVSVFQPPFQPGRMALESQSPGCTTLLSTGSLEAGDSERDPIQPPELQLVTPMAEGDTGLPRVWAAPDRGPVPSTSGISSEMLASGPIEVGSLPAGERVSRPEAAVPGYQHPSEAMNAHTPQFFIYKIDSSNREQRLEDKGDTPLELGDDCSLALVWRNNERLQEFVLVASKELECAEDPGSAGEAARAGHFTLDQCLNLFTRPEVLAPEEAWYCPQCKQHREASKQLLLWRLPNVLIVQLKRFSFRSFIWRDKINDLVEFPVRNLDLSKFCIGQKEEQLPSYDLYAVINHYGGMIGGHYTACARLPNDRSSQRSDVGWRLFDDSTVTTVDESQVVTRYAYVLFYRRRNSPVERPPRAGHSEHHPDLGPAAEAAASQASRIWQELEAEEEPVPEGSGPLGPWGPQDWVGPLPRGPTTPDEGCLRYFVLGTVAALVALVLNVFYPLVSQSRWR
How it was run: (§1)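 Fragment (200 µM) or vehicle was incubated for 3 h with triplicate HEK293T lysate samples of 495 µg, which were then treated with Biotin-Ahx-Ub-VS at 0.5 µM final for 1 h. Labelled DUBs were enriched on NeutrAvidin, digested with LysC and trypsin, and analysed by diaPASEF LC-MS/MS. Values are average log2 fragment/vehicle ratios from an unpaired t-test on global-median-normalised Spectronaut label-free quantities, using proteins with ≥2 unique peptides.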

[2] = target: T2, USP22 (UniProt Q9UPT9)
T2 sequence (whole entry): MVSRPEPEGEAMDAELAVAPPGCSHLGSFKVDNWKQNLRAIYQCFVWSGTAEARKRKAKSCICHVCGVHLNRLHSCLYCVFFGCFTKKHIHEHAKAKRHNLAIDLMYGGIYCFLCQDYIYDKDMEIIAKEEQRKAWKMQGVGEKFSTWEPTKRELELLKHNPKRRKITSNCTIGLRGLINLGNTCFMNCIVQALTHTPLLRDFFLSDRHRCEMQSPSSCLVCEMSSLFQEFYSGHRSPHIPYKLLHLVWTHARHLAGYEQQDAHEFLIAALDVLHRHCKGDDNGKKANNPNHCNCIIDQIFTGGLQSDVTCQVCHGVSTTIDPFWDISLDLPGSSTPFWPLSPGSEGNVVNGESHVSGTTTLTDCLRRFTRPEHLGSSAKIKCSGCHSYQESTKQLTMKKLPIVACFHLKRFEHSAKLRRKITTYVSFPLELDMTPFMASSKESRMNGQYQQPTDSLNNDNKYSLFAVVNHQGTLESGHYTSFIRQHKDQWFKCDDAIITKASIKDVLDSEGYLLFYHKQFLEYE
How it was run: as §1

[3] = target: USP24 (UniProt Q9UPU5)
Sequence of USP24 (Q9UPU5 whole entry): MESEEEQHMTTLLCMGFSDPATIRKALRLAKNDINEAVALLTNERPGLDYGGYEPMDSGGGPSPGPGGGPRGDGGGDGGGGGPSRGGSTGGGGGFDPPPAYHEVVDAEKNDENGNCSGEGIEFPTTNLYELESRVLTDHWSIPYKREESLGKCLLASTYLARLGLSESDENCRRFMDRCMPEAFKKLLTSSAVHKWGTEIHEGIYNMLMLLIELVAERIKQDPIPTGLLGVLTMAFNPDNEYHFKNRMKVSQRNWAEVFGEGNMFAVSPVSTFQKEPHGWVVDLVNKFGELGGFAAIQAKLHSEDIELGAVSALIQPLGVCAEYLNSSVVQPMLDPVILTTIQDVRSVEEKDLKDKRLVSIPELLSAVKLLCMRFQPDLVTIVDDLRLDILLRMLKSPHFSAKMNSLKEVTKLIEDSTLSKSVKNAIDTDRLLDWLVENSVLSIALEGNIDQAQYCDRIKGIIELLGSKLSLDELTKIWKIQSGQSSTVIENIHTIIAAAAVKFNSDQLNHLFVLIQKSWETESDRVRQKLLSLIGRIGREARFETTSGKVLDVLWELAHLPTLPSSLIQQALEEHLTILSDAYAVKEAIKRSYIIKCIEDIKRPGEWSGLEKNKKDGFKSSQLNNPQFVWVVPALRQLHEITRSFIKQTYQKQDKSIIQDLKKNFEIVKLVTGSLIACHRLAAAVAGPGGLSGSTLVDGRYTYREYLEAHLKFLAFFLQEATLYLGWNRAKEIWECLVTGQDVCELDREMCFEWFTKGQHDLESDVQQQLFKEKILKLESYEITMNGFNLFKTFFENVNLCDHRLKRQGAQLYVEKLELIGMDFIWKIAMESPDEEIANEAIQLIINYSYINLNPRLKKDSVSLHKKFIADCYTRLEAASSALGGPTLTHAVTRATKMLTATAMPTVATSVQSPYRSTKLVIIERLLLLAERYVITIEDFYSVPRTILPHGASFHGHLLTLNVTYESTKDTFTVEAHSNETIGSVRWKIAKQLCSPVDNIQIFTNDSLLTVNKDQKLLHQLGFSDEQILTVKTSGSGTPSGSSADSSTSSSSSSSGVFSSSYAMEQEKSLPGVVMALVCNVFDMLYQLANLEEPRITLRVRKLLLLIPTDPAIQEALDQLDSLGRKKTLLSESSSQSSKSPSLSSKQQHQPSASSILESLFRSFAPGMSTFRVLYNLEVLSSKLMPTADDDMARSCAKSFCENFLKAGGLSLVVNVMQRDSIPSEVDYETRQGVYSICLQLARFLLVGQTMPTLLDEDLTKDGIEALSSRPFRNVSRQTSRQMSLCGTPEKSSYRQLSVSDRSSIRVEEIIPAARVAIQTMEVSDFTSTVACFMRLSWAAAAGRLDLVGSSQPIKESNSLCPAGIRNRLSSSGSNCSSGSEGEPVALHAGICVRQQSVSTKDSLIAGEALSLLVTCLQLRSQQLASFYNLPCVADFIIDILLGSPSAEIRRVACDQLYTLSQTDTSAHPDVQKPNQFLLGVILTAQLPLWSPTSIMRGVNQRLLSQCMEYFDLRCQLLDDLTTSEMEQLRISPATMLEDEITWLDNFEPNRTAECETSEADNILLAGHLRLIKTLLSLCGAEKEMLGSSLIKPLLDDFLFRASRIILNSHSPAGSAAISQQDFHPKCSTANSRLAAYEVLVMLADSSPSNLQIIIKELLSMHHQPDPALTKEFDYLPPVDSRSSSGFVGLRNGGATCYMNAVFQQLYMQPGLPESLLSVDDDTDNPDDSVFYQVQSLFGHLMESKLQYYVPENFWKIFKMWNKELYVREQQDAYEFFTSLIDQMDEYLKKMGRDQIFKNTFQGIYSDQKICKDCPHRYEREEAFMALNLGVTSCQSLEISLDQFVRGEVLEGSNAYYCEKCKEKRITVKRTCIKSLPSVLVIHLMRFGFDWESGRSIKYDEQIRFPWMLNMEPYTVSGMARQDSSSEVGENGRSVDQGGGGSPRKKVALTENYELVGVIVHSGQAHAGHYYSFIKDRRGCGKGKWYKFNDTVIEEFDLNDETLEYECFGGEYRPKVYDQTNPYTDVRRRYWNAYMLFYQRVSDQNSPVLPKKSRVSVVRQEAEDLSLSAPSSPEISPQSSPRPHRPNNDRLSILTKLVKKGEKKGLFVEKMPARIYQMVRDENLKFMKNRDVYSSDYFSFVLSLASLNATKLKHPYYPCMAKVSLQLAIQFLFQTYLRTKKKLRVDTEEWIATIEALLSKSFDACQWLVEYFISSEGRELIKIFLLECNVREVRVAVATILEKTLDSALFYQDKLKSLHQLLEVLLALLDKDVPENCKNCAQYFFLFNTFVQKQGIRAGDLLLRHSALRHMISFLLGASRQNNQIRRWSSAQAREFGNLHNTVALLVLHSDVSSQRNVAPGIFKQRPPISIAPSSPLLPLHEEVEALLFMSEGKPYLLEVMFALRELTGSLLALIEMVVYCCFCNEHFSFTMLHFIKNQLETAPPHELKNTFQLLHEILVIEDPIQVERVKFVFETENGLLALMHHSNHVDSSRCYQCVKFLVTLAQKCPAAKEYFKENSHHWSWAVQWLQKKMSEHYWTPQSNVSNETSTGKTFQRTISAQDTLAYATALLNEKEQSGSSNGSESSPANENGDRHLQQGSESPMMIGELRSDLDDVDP
How it was run: as §1

[4] = target: T3, USP25 (UniProt Q9UHP3)
T3 sequence (whole entry): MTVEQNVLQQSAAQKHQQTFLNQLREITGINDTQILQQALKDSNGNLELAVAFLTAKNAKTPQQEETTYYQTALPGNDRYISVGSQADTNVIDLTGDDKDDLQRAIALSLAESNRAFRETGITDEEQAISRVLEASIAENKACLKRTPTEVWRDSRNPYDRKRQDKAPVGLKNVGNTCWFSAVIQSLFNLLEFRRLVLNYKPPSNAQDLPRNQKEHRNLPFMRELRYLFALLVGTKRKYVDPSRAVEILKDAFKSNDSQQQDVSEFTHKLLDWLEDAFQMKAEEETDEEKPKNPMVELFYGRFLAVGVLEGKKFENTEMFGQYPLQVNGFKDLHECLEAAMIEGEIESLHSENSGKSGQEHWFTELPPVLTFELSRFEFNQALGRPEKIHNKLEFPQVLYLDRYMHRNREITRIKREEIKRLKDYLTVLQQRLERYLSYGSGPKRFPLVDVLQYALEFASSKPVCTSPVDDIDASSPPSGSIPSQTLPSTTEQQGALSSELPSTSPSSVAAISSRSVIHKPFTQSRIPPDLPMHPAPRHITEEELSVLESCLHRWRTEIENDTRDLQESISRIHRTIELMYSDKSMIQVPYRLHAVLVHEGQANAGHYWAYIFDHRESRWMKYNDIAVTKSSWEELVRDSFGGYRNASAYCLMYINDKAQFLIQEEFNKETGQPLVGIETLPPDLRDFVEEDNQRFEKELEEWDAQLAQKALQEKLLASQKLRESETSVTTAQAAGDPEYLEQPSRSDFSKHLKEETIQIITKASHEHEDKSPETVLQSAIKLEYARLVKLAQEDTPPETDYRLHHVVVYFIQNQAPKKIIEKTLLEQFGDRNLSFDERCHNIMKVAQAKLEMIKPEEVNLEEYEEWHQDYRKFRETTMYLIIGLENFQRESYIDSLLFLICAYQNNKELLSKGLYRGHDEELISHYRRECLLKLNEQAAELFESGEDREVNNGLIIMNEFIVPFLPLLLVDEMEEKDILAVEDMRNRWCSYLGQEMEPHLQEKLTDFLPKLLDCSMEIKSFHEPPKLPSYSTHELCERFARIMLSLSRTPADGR
How it was run: as §1

[5] = target: T4, USP28 (UniProt Q96RU2)
T4 sequence (whole entry): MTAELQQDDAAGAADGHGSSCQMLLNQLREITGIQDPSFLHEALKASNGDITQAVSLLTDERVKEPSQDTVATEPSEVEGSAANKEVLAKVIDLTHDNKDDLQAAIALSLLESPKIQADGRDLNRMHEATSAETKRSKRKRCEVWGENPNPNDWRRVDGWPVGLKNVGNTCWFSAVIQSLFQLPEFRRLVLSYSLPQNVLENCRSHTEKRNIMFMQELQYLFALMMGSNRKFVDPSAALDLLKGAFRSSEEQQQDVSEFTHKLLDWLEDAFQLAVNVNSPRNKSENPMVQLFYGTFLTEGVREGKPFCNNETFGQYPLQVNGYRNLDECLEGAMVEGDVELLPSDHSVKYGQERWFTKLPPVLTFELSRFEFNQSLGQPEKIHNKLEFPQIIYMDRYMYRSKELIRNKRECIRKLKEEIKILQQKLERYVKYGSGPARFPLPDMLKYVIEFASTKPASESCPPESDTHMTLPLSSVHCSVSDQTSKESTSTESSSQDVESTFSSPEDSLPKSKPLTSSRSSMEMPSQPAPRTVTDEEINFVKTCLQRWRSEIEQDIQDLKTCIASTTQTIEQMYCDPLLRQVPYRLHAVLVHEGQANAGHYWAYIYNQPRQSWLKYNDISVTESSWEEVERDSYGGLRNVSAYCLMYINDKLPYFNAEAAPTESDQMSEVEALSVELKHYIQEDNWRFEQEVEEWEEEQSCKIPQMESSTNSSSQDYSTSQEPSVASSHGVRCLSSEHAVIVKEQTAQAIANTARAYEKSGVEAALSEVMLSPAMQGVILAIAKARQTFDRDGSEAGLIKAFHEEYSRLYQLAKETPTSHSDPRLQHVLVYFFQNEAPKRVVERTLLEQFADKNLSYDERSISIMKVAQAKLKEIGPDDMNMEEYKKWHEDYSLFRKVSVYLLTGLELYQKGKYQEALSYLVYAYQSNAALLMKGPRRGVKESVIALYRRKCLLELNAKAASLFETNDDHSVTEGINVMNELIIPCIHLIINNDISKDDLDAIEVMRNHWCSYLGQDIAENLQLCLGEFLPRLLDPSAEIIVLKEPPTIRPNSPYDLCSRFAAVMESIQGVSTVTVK
How it was run: as §1

Measured: log2 ratio of Biotin-Ahx-Ub-VS probe labelling

Cl.Cn1ncc2c1CCCC2NC(=O)CCl (stereo not given)
inactive: [1] -0.297 | [2] 0.202 | [3] -0.29 | [4] -0.289 | [5] -0.57
